# Measured values reported in PubChem BioAssay AID1851 (National Center for Advancing Translational Sciences (NCATS), 2009).
# Where “and” joins values, the source holds several entries; their conditions need not be identical. Identical values can stand only once. About 2,600 (16%) of roughly 16,000 compounds were called active. Inconclusive results (about 20%) are left out. The call rests on the fitted dose curve; in most records, active means well fitted curve in the direction sought with a large enough effect; inconclusive means small, poorly fitted or top-dose-only effect, or effect the other way; inactive means no such curve, though single readings can be large or run the other way. The sample as a whole holds a higher share of actives than the screen did. A structure can be active in one record and inactive in another.
# Target: Cytochrome P450 2D6 (Homo sapiens) (UniProt P10635)
# Experiment: Cytochrome panel assay with activity outcomes
# Conditions: recombinant CYP, pro-luciferin dealkylation, luminescence, p450-cyp2d6; series mostly up to 57.1 µM
# On the % scale 0 is the no-effect control and ±100 the full control effect.
# Chain of Cytochrome P450 2D6 (Homo sapiens) (P10635 whole entry, looked up): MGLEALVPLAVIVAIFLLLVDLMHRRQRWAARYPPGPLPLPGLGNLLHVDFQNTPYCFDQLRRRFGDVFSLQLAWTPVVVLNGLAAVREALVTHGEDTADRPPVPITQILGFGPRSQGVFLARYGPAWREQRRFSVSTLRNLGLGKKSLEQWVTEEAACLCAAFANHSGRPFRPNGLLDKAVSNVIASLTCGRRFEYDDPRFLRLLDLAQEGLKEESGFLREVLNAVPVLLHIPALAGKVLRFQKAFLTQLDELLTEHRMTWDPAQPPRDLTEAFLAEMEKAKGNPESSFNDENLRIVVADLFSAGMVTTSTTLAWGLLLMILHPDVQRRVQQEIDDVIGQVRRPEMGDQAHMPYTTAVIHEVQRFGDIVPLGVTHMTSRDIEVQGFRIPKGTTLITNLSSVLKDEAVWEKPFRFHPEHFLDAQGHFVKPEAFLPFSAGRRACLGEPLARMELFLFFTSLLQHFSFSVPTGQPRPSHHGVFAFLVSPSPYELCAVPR
SMILES,"activity, negative = inhibition",AC50
NCCc1c[nH]c2ccc(OC(=O)C(=O)O)cc12,-17.3% [at 11.4 µM] (inactive),
C[C@@H](Cc1ccccc1)NCCC(c1ccccc1)c1ccccc1,,0.01 µM (active)
COCCCN1Cc2ccccc2C1=N,,12.6 µM (active)
N=C(N)SCc1ccc(Cl)c2ccccc12 (tested in a mixture with another compound),,3.16 µM (active)
C[C@@H]1O[C@@H](O[C@H]2C[C@@H](O)[C@]3(CO)[C@@H]4[C@@H](O)C[C@]5(C)[C@H](C6=CC(=O)OC6)CC[C@@]5(O)[C@H]4CC[C@@]3(O)C2)[C@H](O)[C@H](O)[C@@H]1O,,inactive
O=[N+]([O-])O[C@H]1CO[C@H]2[C@H]1OC[C@@H]2O[N+](=O)[O-],8.18% [at 25.6 µM] (inactive),
NC(=O)c1cc(N2CC2)c([N+](=O)[O-])cc1[N+](=O)[O-],,inactive
CN(C)C(=O)Oc1cc(OC(=O)N(C)C)cc([C@@H](O)CNC(C)(C)C)c1,,7.94 µM (active)
N[C@H](Cc1ccc(N(CCCl)CCCl)cc1)C(=O)O,,inactive
CN(C)C(=O)Oc1cccc([N+](C)(C)C)c1,,inactive
CNC[C@H](O)c1ccc(O)cc1,,inactive
CCOC(=O)c1cncn1[C@H](C)c1ccccc1,,inactive
CC(=O)O[C@H]1C[C@@H](O[C@@H]2[C@H](C)O[C@H](O[C@@H]3[C@H](C)O[C@H](O[C@@H]4CC[C@@]5(C)[C@@H](CC[C@]6(C)[C@]5(C)C[C@H](O)[C@]5(C)[C@@H](C7=CC(=O)OC7)CC[C@@]56O)C4)C[C@@H]3O)C[C@@H]2O)O[C@@H](C)[C@H]1O[C@H]1O[C@@H](CO)[C@@H](O)[C@@H](O)[C@@H]1O,,inactive
c1cncc([C@@H]2CCCCN2)c1,-6.82% [at 25.6 µM] (inactive),
O=c1c(O)c(-c2ccc(O)c(O)c2)oc2cc(O)cc(O)c12,,inactive
CCOC(=O)C1=C(C)OC(N)=C(C#N)C12C(=O)N(C)c1ccccc12 (stereo not given),,inactive
N[C@H](Cn1ccc(=O)[nH]c1=O)C(=O)O,,3.98 µM (active)
Cc1sc2c(c1C)C(c1ccc(C(C)(C)C)cc1)=NCC(=O)N2CC(=O)Nc1nccs1,,inactive
CN(CCc1ccc(Cl)c(Cl)c1)[C@H]1CCCC[C@H]1N1CCCC1,,0.00631 µM (active)
CC(C)CN1CCC2(CC1)CCN(S(C)(=O)=O)CC2,,0.794 µM (active)
C[C@]12CC[C@H]3c4ccc(O)cc4CC[C@@H]3[C@H]1CC[C@@H]2OP(=O)(O)O,11.2% [at 11.4 µM] (inactive),
CC[C@H](CO)NC(=O)[C@@H]1C=C2c3cccc4c3c(cn4C)C[C@@H]2N(C)C1,,39.8 µM (active)
CN1CC[C@@]23c4ccccc4N[C@H]1[C@]21CCN(C)[C@@H]3Nc2ccccc21,,inactive
C(=NC12CN3CN(CN(C3)C1)C2)c1cccs1,,inactive

SMILES,"activity, negative = inhibition",AC50
CCCCCCCC/C=C\CCCCCCCC(N)=O,,inactive
O=C(CNS(=O)(=O)c1ccc(Br)s1)N1CCC2(CC1)OCCO2,,inactive
COc1cc(-c2ccc(=O)[nH]n2)ccc1OC(F)F,,inactive
Oc1ccc(CCNCc2cc3c(cc2Br)OCO3)cc1,,0.316 µM (active)
COc1ccc2c(c1OC)C(=O)O[C@H]2[C@H]1c2cc3c(cc2CCN1C)OCO3,,inactive
CN1Cc2c(ccc3c2OCO3)[C@@H]2[C@@H](O)Cc3cc4c(cc3[C@@H]21)OCO4,,0.2 µM (active)
O=c1[nH]oc2c1CCNC2,,inactive
C/C(=C\C=C/[C@@H](C)C(=O)O)[C@H]1CN[C@H](C(=O)O)[C@@H]1CC(=O)O,,inactive
COc1cc(CN2CCN(C(=O)COc3ccccc3)CC2)cc(OC)c1OC,,inactive
CN1C2CCC1CC(OC(=O)c1ccc(Cl)cc1)C2 (stereo not given),,0.224 µM (active)
CCOC(=O)C1Cc2c([nH]c3ccccc23)CN1 (stereo not given),,12.6 µM (active)
CN1C(=O)CCS(=O)(=O)[C@@H]1c1ccc(Cl)cc1,,inactive
CN1[C@H]2CC(=O)C[C@@H]1[C@@H](O)C2,,inactive
O=C(COc1ccc2ccccc2c1)N1CCN(CC2CC3C=CC2C3)CC1 (stereo not given),,5.01 µM (active)
CCNC[C@H](O)c1cccc(O)c1,,inactive
C=CCO[C@@H](Cn1ccnc1)c1ccc(Cl)cc1Cl,,5.01 µM (active)
CC(Oc1ccc(-c2ccccc2)cc1)C(=O)O (stereo not given),,inactive
CN(N=O)C(=O)N[C@H]1[C@@H](O)[C@H](O)[C@H](CO)O[C@@H]1O,,inactive
Cc1ccc(-c2nc3ccccc3c(=O)n2-c2ncccc2C)cc1,,inactive
C=C(C)[C@H]1CC[C@]2(CO)CC[C@]3(C)[C@@H](CC[C@H]4[C@@]5(C)CC[C@@H](O)C(C)(C)[C@@H]5CC[C@@]43C)[C@H]12,,inactive
C=Cn1ccnc1P(=S)(c1nccn1C=C)C1CCCCC1,,inactive
C=C1[C@@H]2CC[C@H]3[C@@]4(C)C[C@@H](O[C@@H]5O[C@H](CO)[C@H](OS(=O)(=O)O)[C@@H](OS(=O)(=O)O)[C@@H]5OC(=O)CC(C)C)C[C@@H](C(=O)O)[C@H]4CC[C@@]3(C2)[C@H]1O,,inactive
NCc1cc(=O)[nH]o1,,inactive
C[C@H]1CC[C@@]2(NC1)O[C@@H]1C[C@@H]3[C@@H]4CC=C5C[C@@H](O)CC[C@]5(C)[C@@H]4CC[C@]3(C)[C@H]1[C@@H]2C,7.13% [at 11.4 µM] (inactive),

SMILES,"activity, negative = inhibition",AC50
CC(=O)N1CCC2(CC1)CC(=O)c1cc(OCC(=O)N3CCN(C)CC3)ccc1O2,,inactive
NC(=O)c1ccc(C(=O)Nc2ccc([As](=O)(O)O)cc2)cc1,-0.507% [at 11.4 µM] (inactive),
COc1ccc2c(c1)[C@]13CCCC[C@@H]1[C@H](C2)NCC3,,6.31 µM (active)
NS(=O)(=O)c1ccc(-c2ccc([As](=O)(O)O)cc2)cc1,16.2% [at 11.4 µM] (inactive),
Cc1o[nH]c(=O)c1C[C@@H](N)C(=O)O,,inactive
N[C@H](C(=O)O)c1cc(=O)[nH]o1,,inactive
CC(C)C12CN3CC(C(C)C)(CN(C1)C3c1cccnc1)C2=O (stereo not given),,inactive
c1cc(CN2CCC3(CCNCC3)CC2)ccn1,,inactive
COc1ccc2c(c1OC)CN1CCc3cc4c(cc3[C@H]1C2)OCO4,,0.0631 µM (active)
CC(=O)NCCc1c[nH]c2ccccc12,,inactive
O=C(O)CS(=O)(=O)C(c1ccccc1)c1ccccc1,8.36% [at 11.4 µM] (inactive),
O=C(CCCN1CCC2(CC1)C(=O)NCN2c1ccccc1)c1ccc(F)cc1,,2.51 µM (active) and 1 µM (active) and 1.58 µM (active)
CCCCC/C=C\C/C=C\C/C=C\C/C=C\CCCC(=O)Nc1ccc(O)cc1,,inactive
C[C@]12N[C@@H](Cc3ccccc31)c1ccccc12,,inactive and 79.4 nM (active) and 5.01 µM (active)
CC(C)C(=O)N1C2CCC1CC(O)(c1ccc(F)cc1)C2 (stereo not given),,inactive
C[C@@]12CC(=O)[C@H]3[C@@H](CCC4=CC(=O)CC[C@]43C)[C@H]1CCC2=O,,inactive
C[C@]12N[C@H](Cc3ccccc31)c1ccccc12,,inactive
NCCc1c[nH]c2ccc(C(N)=O)cc12,,inactive
CCn1cc(C(=O)O)c(=O)c2cc3c(cc21)OCO3,,inactive
NCCSC(c1ccccc1)c1ccccc1,,0.794 µM (active)
Cc1ccc(N2C(=O)/C(=C/N3CCN(C(=O)c4ccco4)CC3)C(=O)NC2=S)cc1C,,0.0282 µM (active)
COc1cc2c(cc1OC)[C@@]13CCN4C=C5CCO[C@H]6CC(=O)N2[C@@H]1[C@@H]6[C@H]5C[C@H]43,9.01% [at 11.4 µM] (inactive),
